We go through four molecules from article PMC5540273 (PLoS ONE, 2017).

Holding throughout (settings): concentration: 1 μM, replicates: in singlicate; n = 1
Assay [1] concerns T1, MRCKB.
T1 construct: gene CDC42BPB

Assay [2] concerns MST1R.
Assay [3] relates to T2, MST1.
T2 construct: gene STK4

The test system of assay [4] is T3, MST2.
T3 construct: gene STK3

Assay [5] deals with T4, MST3.
T4 construct: gene STK24

Assay [6] deals with MST4.
The test system of assay [7] is MTOR.
Assay [8] concerns MUSK.
Assay [9] has as its system MYLK2.
The test system of assay [10] is MYLK4.
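Further: KINOMEscan kinase panel screen.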

Regarding `CN1C(=O)C(Nc2cc(Cl)c(O)c(Cl)c2)=C(c2ccc(Cl)cc2)C1=O` [SB-404321], the “%Inh” value in assay [1] was 0%; in [2], 0%; in [3] it was 0%; in assay [4], 33%; in assay [5], 0%; in [6], 0%. The “%Inh” value in assay [7] is listed as 2%; in assay [8], 0%; in assay [9], 11%; in assay [10], 0%.
With `Cc1nnc(-c2ccc(C)c(-c3ccc(C(=O)O)cc3)c2)o1` [GW608005], the “%Inh” value in assay [1] was 0%; in assay [2], 17%; in [3], 0%; in [4] it was 0%; in [5], 0%; in assay [6], 0%. Further, the “%Inh” value in [7] was determined as 0%; in assay [8] it was 5%; in [9], 2%; in assay [10], 3%.
As for `CN1C(=O)C(Nc2ccccc2)=C(c2ccccc2)C1=O` [SB-300079], the “%Inh” value in assay [1], in assay [2], in [3], in assay [4], in assay [5] and in assay [6] was 0% in each case. Also, the “%Inh” value in assay [7] is 26%; in assay [8], 0%; in assay [9], 5%; in assay [10] it was 28%.
With `Nc1nc(N)c2nc(-c3ccccc3)[nH]c2n1` [SKF-12778], the “%Inh” value in [1] is reported as 0%; in assay [2], 0%; in [3], 4%; in assay [4], 32%; in assay [5] it was 13%; in [6], 10%. Also, the “%Inh” value stood at 26% in assay [7], 18% in assay [8], 2% in [9] and 1% in [10].
